This is an account of results in PubChem BioAssay AID1259343 (VanderVen Lab, College of Veterinary Medicine, Cornell …, 2017).

Each structure is given as a SMILES string. In all, about 6,200 compounds went through this assay and about 2,900 (47%) were called active. The set was probably picked from earlier hits. Some of the results follow. A number with no mark means an inactive call. Cut-off read from the data, not from the text of the source: active = inhibition above about 50%; inactive = the rest.

The nature of the assay: Mycobacterium tuberculosis growth inhibition, primary screen (AID 1259343). The note with it: inhibition: at 10 µM, hits give high values; outcome: 10 uM.
By inhibition is commonly meant the change of the read-out against control, counted positive when it falls. `CCOc1ccc(Oc2ccccc2NC(C)=O)cc1`: the inhibition is 73.6% (active).
The value for `COc1ccc(NC(=O)CNc2cc3c(cc2Cl)OCCCO3)cc1Cl` was 92.9% (active).
Consider `O=C(c1ccc2nonc2c1)N1CCCC2(CCCc3ccccc32)C1` (stereo not given), for which the inhibition was 23.2%.
As for `N#Cc1ccc(NS(=O)(=O)c2ccc(F)cc2)cc1`, the figure is 77.8% (active).
The value for `CC1CCc2nc(NC(=O)Cc3c(F)cccc3Cl)sc2C1` (stereo not given) was 59.4% (active); that for `Cc1nc([N+](=O)[O-])cn1CCC(=O)NOCc1ccccc1` was -5.24%; that for `Clc1ccc(C2C=C(c3ccc(Br)cc3)Nc3nnnn32)cc1` (stereo not given) was -26.6%.
As for `COc1cc(-c2c(NC(=O)CC(C)C)oc3c(C)cccc3c2=O)cc(OC)c1OC`, the inhibition is -22.3%.
As for `Cc1cc2cc(CNC(=S)Nc3ccccc3)ccc2n1C`, the figure is 49.3%; as for `O=C(Nc1ccc(Oc2ccccc2F)cc1)C1CCN(Cc2cccc3c2OCO3)CC1`, 93.3% (active).
As for `N#CC(C(=O)CC1CCCC1)c1nc(N)nc(Nc2ccccc2)n1` (stereo not given), the figure is 1.29%; as for `Cc1ccc(NS(=O)(=O)c2cccc(C(F)(F)F)c2)c([N+](=O)[O-])c1`, 77.1% (active); as for `O=C(Cc1c[nH]c2cccc(Br)c12)OCC1CC1`, -40.3%.
As for `NC(=S)COc1ccccc1`, the figure is 65.4% (active).
Turning to `Cc1cccc(C(=O)Nc2cc(C3CC3)nn2-c2nc(C)c(C)c(=O)[nH]2)c1`, the inhibition is 99.3% (active).
The value for `COc1c(-c2coc3cc4c(cc3c2=O)CC(OC(C)=O)C(C)(C)O4)ccc2c1C=CC(C)(C)O2` (stereo not given) was 77.7% (active); that for `CN(C1CCCCC1)S(=O)(=O)c1ccc(Br)cc1Cl` was -4.67%.
The value for `CC(=NNc1ccnc2cc(Cl)ccc12)c1ccc(C)o1` was 2.38%; that for `Clc1ccc(Cl)c(SCCSc2ncn[nH]2)c1` was 23.3%.
As for `CCCc1cc(=O)[nH]c(-n2nc(C)cc2NC(=O)c2ccccc2)n1`, the figure is 101% (active); as for `Clc1cccc(Cl)c1CSc1nnc(-c2ccc3c(c2)OCO3)o1`, 63.3% (active).
As to `CC1CCCN(Cc2csc(NC(=O)c3cccc(I)c3)n2)C1` (stereo not given), the inhibition is 50.6% (active).
As for `CCN=c1scc(C)n1N=Cc1cc(Br)c(O)c(Br)c1`, the figure is 84.4% (active); as for `Cc1ccc(Sc2cncc3sc(C(N)=O)cc23)cc1`, 68% (active); as for `Cc1ccc(CNC(=O)CN2CCc3sccc3C2C)cc1` (stereo not given), 27%.
As for `CCn1cc(NC(=O)c2cc3ccc(C(C)(C)C)cc3[nH]2)ccc1=O`, the figure is -0.51%; as for `Cc1ccc(-c2n[nH]c(=S)n2N=Cc2ccccc2)cc1`, 55.7% (active); as for `O=S(=O)(c1ccc(F)cc1)N1CCN(c2ccnc3cc(Cl)ccc23)CC1`, 3.02%.
As for `Cc1nonc1CN(C)C(=O)c1cc(COc2ccc(F)cc2Cl)on1`, the figure is 89.4% (active).
On to `Cc1cn(Cc2csc(C(C)C)n2)cc1C#N`, for which the inhibition was 1.23%.
As for `O=C(Nc1ccc(-n2cccn2)cc1)C1CCN(CC2CCOC2)CC1` (stereo not given), the figure is 87.4% (active); as for `CN(CCC(O)c1ccccc1)C(=O)c1cc(COc2cccc3cnccc23)on1` (stereo not given), 48.2%.
The value for `FC(F)(F)c1cccc(OCCCCn2cnc3ccccc32)c1` was 76.6% (active).
The value for `O=C(NN=C1C(=O)c2cccc3cccc1c23)NC1CCCCC1` was -1.18%.
Turning to `O=C(Nc1ccc(Oc2cccnc2)cc1)C1CCN(Cc2cc(Cl)ccc2O)CC1`, the inhibition is 77.8% (active).
Take `O=c1oc2ccccc2cc1S(=O)(=O)c1ccc(Cl)cc1`: the inhibition was -58.5%.
With `CC(C)(C)c1cc2nc(C(=O)O)cc(-c3cccc(F)c3)n2n1`, the inhibition was 64.4% (active).
The value for `COc1cccc(-c2ccc(CNC(=O)c3n[nH]c(=O)[nH]3)cc2)c1` was 76.1% (active); that for `Nc1ccc(Cl)c(-c2nc3cc(Cl)ccc3o2)c1` was 30%.
The value for `CCN(CC)P(=S)(C=C1N(C)c2ccccc2C1(C)C)CC` (stereo not given) was 87.2% (active).
The value for `CC1Cc2ccccc2N1Cc1cccc(C(N)=O)c1` (stereo not given) was 25.1%; that for `Cc1cc(=O)[nH]c(-n2nc(C3CC3)cc2NC(=O)C23CC4CC(CC(C4)C2)C3)n1` was 99.1% (active).
Take `CC(NC(=O)c1ccc([N+](=O)[O-])o1)C1CC2CCC1C2` (stereo not given): the inhibition is 101% (active).
As for `O=C(O)c1cn(Cc2cccc(F)c2)nc1OCc1cccc(F)c1`, the figure is 29.7%; as for `CN(Cc1nc2c(s1)CCCC2)C(=O)Cc1ccccc1O`, 82.4% (active); as for `CC1(C)CC[C@@]2(C(=O)O)C(C1)C1=CCC3[C@@]4(C)CC[C@H](O)C(C)(C)C4CC[C@@]3(C)[C@]1(C)C[C@@H]2O` (stereo not given in full), 69.3% (active).
The value for `CCCc1nn(-c2cccc(Cl)c2)c([O-])c1C1=C([n+]2cccc(CC)c2)C(=O)N(CC(C)C)C1=O` was 41.4%; that for `O=c1c2ccccc2ncn1CCCCSc1ccccc1` was 89.1% (active).
The value for `CC(O)CNCCCCOc1ccc(OCc2ccccc2)cc1` (stereo not given) was 96.8% (active).
Take `C=CCN=c1scc(-c2ccc(Cl)cc2)n1N=Cc1cccnc1`: the inhibition was 9.02%.
Regarding `CN(Cc1ccc2nsnc2c1)Cc1nc(COc2ccccc2)no1`, the inhibition was 65.2% (active).
As for `NC(=S)c1cc2ccccc2oc1=O`, the figure is 101% (active); as for `c1csc(-c2noc(CN3CCCN(c4nc5ccccc5s4)CC3)n2)c1`, 91.6% (active).
The value for `Cc1ccccc1-c1nnc(CN2CCCC3CCCC32)o1` (stereo not given) was 59% (active); that for `N#Cc1ccc(CNc2cccc(Br)c2)c(F)c1` was -12.4%.
The value for `COc1ccc(OCCN(C)S(=O)(=O)c2ccc3c(c2)CCC3)cc1` was 48%.
For the molecule `O=C(Nc1ncnc2c1CCC2)c1nc2ccccc2s1`, the inhibition was 93.3% (active).
As for `COCCCNc1nccc2[nH]c(-c3cccc(C(C)C)c3)nc12`, the figure is 78.4% (active).
With `C(=Nn1c(-c2ccc3c(c2)OCCO3)csc1=NC1CCCCC1)c1cccnc1`, the inhibition was 9.36%.
The value for `CN(Cc1nc(COc2ccccc2)no1)CC1(c2ccccc2)CC1(C)C` (stereo not given) was 42.2%; that for `CCC(C)(C)NC(=O)COC(=O)c1ccc(-c2ccc(O)cc2)cc1` was 50.1% (active).
The value for `COc1ccccc1-c1c(C)[nH]n2c(=O)cc(-c3ccc([N+](=O)[O-])cc3)nc12` was 77.8% (active); that for `COc1cccc(CNc2nccn(-c3cccc(Cl)c3)c2=O)c1` was 13.4%; that for `O=C(CCl)N1CCN(c2cccc(Cl)c2)CC1` was 79.1% (active).
In the case of `O=C(CSc1ncnc2c1nnn2Cc1ccccc1F)OCc1ccccc1`, the inhibition was -8.15%.
As for `Cc1nn2c(NCCOCCO)cc(C(C)(C)C)nc2c1-c1ccccc1Cl`, the figure is 19.6%; as for `N#CC1(NC(=O)c2ccc(-c3nc(C4CC4)no3)cc2)CCSC1` (stereo not given), 80.6% (active); as for `Cc1cc(Cc2c(O)nc(N)[nH]c2=O)ccc1OC(C)C`, 36.4%.
The value for `COc1cc(S(=O)(=O)N2CCN(c3ccccc3C)CC2)ccc1Cl` was 12.3%; that for `CCC(C)[n+]1c(C)cc(C=C2Sc3ccccc3N2CC)cc1C` (stereo not given) was 84.5% (active); that for `CC(C)c1ccc2[nH]c3c(c2c1)CCC/C3=N\N=C/c1ccncc1` was 78.2% (active).
The value for `CCCCS(=O)(=O)NCC1CCCCC1` was 25.9%; that for `O=c1oc2ccccc2c(O)c1C(c1ccc2c(c1)OCO2)c1c(O)c2ccccc2oc1=O` was 54.4% (active).
In the case of `CC(C)(C)c1ccc2c(c1)OCC(C(=O)Nc1nc(-c3ccncc3)cs1)O2` (stereo not given), the inhibition is 84.6% (active).
As for `CCOC(=O)CNc1c(-c2ccccc2Cl)nc2ccc(Br)cn12`, the figure is 88.4% (active).
Turning to `CN(NC(=O)CC(=O)NN(C)C(=S)c1ccccc1)C(=S)c1ccccc1`, the inhibition is 102% (active).
As for `C=CC[n+]1c(-c2ccccc2)csc1Nc1ccccc1OC`, the figure is 88.1% (active); as for `CCOc1ccccc1N=Cc1c(C)c(C#N)c2[nH]c3ccccc3n2c1=O`, 1.57%.
As for `C=C(C)CN=c1scc(C)n1N=Cc1sccc1C`, the inhibition was 21.6%.
As for `CCC(C)(C)C1CCc2sc3ncnc(NCCN4CCOCC4)c3c2C1` (stereo not given), the figure is 85% (active).
As for `Cc1ccc(-n2ncc3c(C)nn(Cc4ccccc4F)c(=O)c32)c(C)c1`, the figure is 37.1%; as for `O=C(COc1ccc(F)cc1)NCc1csc(Br)c1`, -34.9%; as for `CSc1ccccc1OCc1cc(C(=O)N(C)Cc2ccc(F)cc2)no1`, 15.7%.
With `CCOC(=O)Cc1cc(=O)n2[nH]c(-c3ccccc3)c(-c3ccccc3)c2n1`, the inhibition is 40.6%.
In the case of `COc1ccc(N2C(=O)C(c3c(C(C)C)[nH]n(-c4ccc(Cl)cc4)c3=O)=C(N3CCC(C)CC3)C2=O)c(OC)c1`, the inhibition was 39%.
The value for `N#CC(C(=S)Nc1ccccc1)=C1NN=C2CCCCCN21` was 41.7%; that for `Nc1[nH]n(-c2ccccc2)c(=O)c1N=Nc1ccc2ncsc2c1` was -3.23%; that for `CCCCCCOc1ccc(C(=O)NNS(=O)(=O)c2ccc(C(=O)OC)cc2)cc1` was 94.8% (active).
As for `CC1(C)CC2CC(C)(CN2C(=O)c2cc3c(s2)CCCC3)C1` (stereo not given), the figure is 47.7%.
The value for `COc1ccc(N2CCN(Cc3cc(C)c(C)cc3O)CC2)cc1` was 83.8% (active).
Take `CCN(CC1COc2ccccc2O1)C(=O)NCc1sccc1C` (stereo not given): the inhibition was -23.5%.
Take `NC(=O)c1ccn(-c2cccc(Br)c2)n1`: the inhibition was 10.3%.
The value for `CS(=O)(=O)CCC(=O)Nc1cccc(-n2cccc2)c1` was 81.7% (active).
As to `CC(=O)Nc1ccc(OCc2ccc(Br)cc2F)cc1`, the inhibition is 62.5% (active).
In the case of `CCCCSc1nsc(NC(C)=O)n1`, the inhibition is 71.7% (active).
The value for `O=S(CCCOc1ccc(F)cc1)Cc1ccc(F)cc1Cl` (stereo not given) was 89.6% (active); that for `COc1ccc([C@@H]2CC(=O)c3c(O)cc(O)cc3O2)cc1O` was 67.2% (active); that for `Cc1cc(NC(=O)CON=C2CCN(C(=O)C3CC3)CC2)ccc1Br` was 92.3% (active).
The value for `COc1coc(CN2CCCC(CCc3ccccc3C)C2)cc1=O` (stereo not given) was 33.7%; that for `CNC(=O)NC(=O)C(C)Sc1nnc(Nc2ccc(C)cc2)s1` (stereo not given) was 54.2% (active).
